These results are taken from PubChem BioAssay (NCI).

About 83,000 compounds went through this panel and 20% of them were active in at least one assay; those are over-represented in the sample as a whole.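 Values shown are percent growth following 48 h exposure of cells in 96-well plates to a single concentration of compound; below 10 was considered active.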 Unmarked numbers belong to inactive results. Calls of active or inactive are those of the source.

Assay in all cases: NCI-60 one-dose screen, 48 h (100 = growth as untreated, 0 = no growth, -100 = all killed)
Holding throughout (conditions): 10 µM unless noted

The test system of experiment [1] is SR leukemia.
In experiment [2] the test system is RPMI-8226 leukemia.
Experiment [3] deals with OVCAR-8 ovarian.
For experiment [4], the system named is OVCAR-5 ovarian.
In experiment [5] the test system is OVCAR-4 ovarian.
Experiment [6] relates to SK-OV-3 ovarian.
Experiment [7] relates to IGROV1 ovarian.
Experiment [8] has as its system OVCAR-3 ovarian.
In experiment [9] the test system is HS 578T breast.
The subject of experiment [10] is NCI/ADR-RES ovarian.
Experiment [11] relates to T-47D breast.
The subject of experiment [12] is BT-549 breast.
The test system of experiment [13] is MDA-MB-435 melanoma.
For experiment [14], the system named is SW-620 colon.
Experiment [15] concerns MCF7 breast.
For experiment [16], the system named is HCT-116 colon.
Experiment [17] concerns HCC-2998 colon.
Experiment [18] relates to KM12 colon.

For the molecule `Cc1nc2sc(C(=O)Nc3ccccc3)c(N)c2cc1C(O)c1ccccc1` (configuration not stated), the growth in experiment [1] is -5.59% (active); in [2] it was 5.65% (active); in [3], 19.2%; in experiment [4], 33.2%; in [5] it was 46.9%; in experiment [6], 27.3%. The growth in experiment [7] is 27.7%; in [8], 5.62% (active); in experiment [9], 8.01% (active); in experiment [10], 15%; in experiment [11], 54.6%; in [12], 67.9%. Also, the growth in experiment [13] is -18.3% (active); in experiment [14], 24.1%; in experiment [15], 17%; in [16] it was 11.8%; in [17] it was 15.4%; in [18], 18.3%.
For the molecule `O=C1C(c2c(O)[nH]c3ncccc23)=Nc2ccccc21`, the growth in experiment [1] was 82.5%; in experiment [2], 75.4%; in experiment [3] it was 84.4%; in [4], 77.7%; in [5] it was 80.4%; in experiment [6], 69.6%. Moreover, the growth in experiment [7] is -40.9% (active); in experiment [8], 75.8%; in experiment [9], 72.5%; in experiment [10], 82.7%; in experiment [11], 48.4%; in experiment [12], 70.6%. In addition, the growth in experiment [13] is 92.9%; in [14], 102%; in [15] it was 41%; in experiment [16] it was 48.5%; in [17], 25.3%; in experiment [18] it was 69.5%.
Take `O=C(Nc1cccc2c1C(=O)c1cccc(NC(=O)c3ccc(C(=O)Nc4cccc5c4C(=O)c4cccc(NC(=O)c6ccccc6)c4C5=O)cc3)c1C2=O)c1ccccc1`: the growth in [1] was 9.04% (active); in [2] it was 105%; in experiment [3], 98.1%; in experiment [4], 91.1%; in experiment [5], 98.9%; in experiment [6], 99.4%. Besides, the growth in experiment [7] is 41.1%; in experiment [8], 106%; in experiment [9], 99.5%; in [10] it was 101%; in experiment [11] it was 101%; in experiment [12], 72.4%. Besides, the growth is 112% in experiment [13]; 99.9% in experiment [14]; 104% in experiment [15]; 104% in experiment [16]; 101% in experiment [17]; 102% in experiment [18].
With `C=C(c1ccc(C(=O)O)c(F)c1)c1cc2c(cc1C)C(C)(C)C=CC2(C)C`, the growth in [1] is 91.6%; in experiment [2], 26.3%; in [3], 82.8%; in experiment [4], 111%; in experiment [5] it was 81.2%; in experiment [6], 73%. For the same molecule, the growth was 90.4% in [7]; 92.5% in experiment [8]; 61.9% in experiment [9]; 83.1% in [10]; 58.9% in experiment [11]; 87.4% in experiment [12]. Moreover, the growth is 95.3% in [13]; 110% in [14]; 52.5% in experiment [15]; 85.4% in experiment [16]; 112% in [17]; 66.6% in experiment [18].
As for `OC1CSSC1Cn1cnc2c(Nc3ccc(F)c(Cl)c3)ncnc21` (configuration not stated), the growth in experiment [1] is 3.55% (active); in experiment [2], 55.7%; in experiment [3], 96.5%; in [4], 115%; in [5], 91.4%; in [6] it was 107%. For the same molecule, the growth in experiment [7] was 93.2%; in [8], 68.5%; in experiment [9] it was 103%; in [10], 93.3%; in experiment [11] it was 61.4%; in experiment [12], 119%. The growth in experiment [13] was 63.8%; in experiment [14], 104%; in experiment [15], 45.7%; in [16] it was 74.7%; in experiment [17], 96.4%; in experiment [18] it was 73.2%.
Regarding `C#CCOc1cccc(Nc2c(Cl)c(CCl)nc3ccc(Oc4ccccc4)cc23)c1`, the growth is 10.4% in experiment [1]; 24.5% in [2]; 24.8% in experiment [3]; 82.7% in experiment [4]; 75% in [5]; 109% in experiment [6]. Further, the growth was 43.2% in experiment [7]; 31.6% in experiment [8]; 74.9% in experiment [9]; 60.2% in [10]; 82.1% in experiment [11]; 15.8% in experiment [12]. For the same molecule, the growth in experiment [13] is 15.6%; in experiment [14], 20.6%; in experiment [15] it was 12.9%; in [16], 27.2%; in experiment [17], 104%; in [18], 69.7%.
As for `CCN1C(=O)N(CC)C2C1NC(=S)N2/N=C/C=C/c1cccs1` (configuration not stated), the growth in [1] was 17.8%; in experiment [2], 25.4%; in experiment [3], 17.2%; in experiment [4], 33%; in experiment [5], 57.3%; in [6], 43.7%. In addition, the growth in experiment [7] is 24.5%; in [8], 2.01% (active); in [9] it was 16.5%; in experiment [10], 4.47% (active); in experiment [11], 66.4%; in experiment [12], 24.1%. In addition, the growth in experiment [13] is -26.9% (active); in experiment [14], 25.5%; in experiment [15], 18.3%; in experiment [16], 15.1%; in experiment [17] it was 16.4%; in experiment [18], 18.5%.
With `N#C/C(=C/C=C/c1ccccc1)S(=O)c1ccccc1` (configuration not stated), the growth in [1] was 3.12% (active); in experiment [2] it was -8.55% (active); in experiment [3], 14.1%; in [4], -55.4% (active); in experiment [5], 18.6%; in experiment [6], 32.3%. The growth is 1.27% (active) in [7]; -82.2% (active) in [8]; 15.8% in [9]; 11.9% in experiment [10]; -20.1% (active) in experiment [11]; -77.9% (active) in experiment [12]. Further, the growth is -29.8% (active) in experiment [13]; -40.4% (active) in experiment [14]; -40.2% (active) in experiment [15]; -89.6% (active) in experiment [16]; -88.9% (active) in [17]; -42.4% (active) in experiment [18].
On to `COc1ccc(Nc2nccc(Nc3ccc4[nH]ncc4c3)n2)cc1`, for which the growth in [1] was 4.38% (active); in [2], 2.72% (active); in experiment [3] it was 9.36% (active); in [4] it was 52.1%; in [5], 33.3%; in experiment [6] it was 52.1%. The growth in experiment [7] was 50.6%; in experiment [8], 48.9%; in experiment [9] it was 46.7%; in experiment [10], 17.7%; in experiment [11], -3.74% (active); in experiment [12], 44.2%. Moreover, the growth in experiment [13] was 34.9%; in experiment [14], 24.8%; in experiment [15], 13.3%; in [16], 19.3%; in experiment [17], 63.4%; in [18], 10%.
